# Records with an inconclusive call do not appear. A call without a number means that no potency is given here. Unmarked numbers belong to inactive results. Calls of active or inactive are those of the source. Calls come from the whole dose curve; as a rule, active = well fitted inhibition curve with a large enough effect; inconclusive = small, poorly fitted or top-dose-only effect; inactive = flat fitted curve, though single readings scatter.
# Legend:
# [1] = qHTS profiling for inhibitors of Plasmodium falciparum proliferation (AID 504749); note: nearly all actives have a fitted effect of over 60% in size; details: P. falciparum in erythrocytes, SYBR Green DNA, 72 h
# Method in brief: (§1)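 SYBR Green fluorescence (ex 485 nm, em 535 nm) reports parasite DNA after 72 h compound exposure of infected red cells at 0.3% parasitemia, 2.5% hematocrit; signal normalized to 0.29 uM artemisinin and vehicle wells.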
# [2] = system: 3D7; assay: as above; details: P. falciparum in erythrocytes, SYBR Green DNA, 72 h; series mostly up to 28.7 µM
# Method in brief: as §1
# [3] = system: 7G8; assay: as above; details: P. falciparum in erythrocytes, SYBR Green DNA, 72 h; series mostly up to 28.7 µM
# Method in brief: as §1
# [4] = system: AA1029; assay: as above; details: P. falciparum in erythrocytes, SYBR Green DNA, 72 h; series mostly up to 28.7 µM
# Method in brief: as §1
# [5] = system: AS120; assay: as above; details: P. falciparum in erythrocytes, SYBR Green DNA, 72 h; series mostly up to 28.7 µM
# Method in brief: as §1
# [6] = system: ATS189; assay: as above; details: P. falciparum in erythrocytes, SYBR Green DNA, 72 h; series mostly up to 28.7 µM
# Method in brief: as §1
# [7] = system: ATS95; assay: as above; details: P. falciparum in erythrocytes, SYBR Green DNA, 72 h; series mostly up to 28.7 µM
# Method in brief: as §1
# [8] = system: C2A; assay: as above; details: P. falciparum in erythrocytes, SYBR Green DNA, 72 h; series mostly up to 28.7 µM
# Method in brief: as §1
# [9] = system: CP185; assay: as above; details: P. falciparum in erythrocytes, SYBR Green DNA, 72 h; series mostly up to 28.7 µM
# Method in brief: as §1
# [10] = system: CP191; assay: as above; details: P. falciparum in erythrocytes, SYBR Green DNA, 72 h; series mostly up to 28.7 µM
# Method in brief: as §1
# [11] = system: CP192; assay: as above; details: P. falciparum in erythrocytes, SYBR Green DNA, 72 h; series mostly up to 28.7 µM
# Method in brief: as §1
# [12] = system: CP194; assay: as above; details: P. falciparum in erythrocytes, SYBR Green DNA, 72 h; series mostly up to 28.7 µM
# Method in brief: as §1
# [13] = system: CP201; assay: as above; details: P. falciparum in erythrocytes, SYBR Green DNA, 72 h; series mostly up to 28.7 µM
# Method in brief: as §1
# [14] = system: CP203; assay: as above; details: P. falciparum in erythrocytes, SYBR Green DNA, 72 h; series mostly up to 28.7 µM
# Method in brief: as §1
# [15] = system: CP211; assay: as above; details: P. falciparum in erythrocytes, SYBR Green DNA, 72 h; series mostly up to 28.7 µM
# Method in brief: as §1
# [16] = system: CP215; assay: as above; details: P. falciparum in erythrocytes, SYBR Green DNA, 72 h; series mostly up to 28.7 µM
# Method in brief: as §1
# [17] = system: CP217; assay: as above; details: P. falciparum in erythrocytes, SYBR Green DNA, 72 h; series mostly up to 28.7 µM
# Method in brief: as §1
# [18] = system: CP237; assay: as above; details: P. falciparum in erythrocytes, SYBR Green DNA, 72 h; series mostly up to 28.7 µM
# Method in brief: as §1
# [19] = system: CP238; assay: as above; details: P. falciparum in erythrocytes, SYBR Green DNA, 72 h; series mostly up to 28.7 µM
# Method in brief: as §1
# [20] = at 28.7 µM (top of the series), parasite line A
# [21] = at 28.7 µM (top of the series), parasite line B
# [22] = at 12.8 µM (top of the series), parasite line A
# [23] = at 12.8 µM (top of the series), parasite line B
# Potency is the fitted concentration of half-maximal effect.
smiles,measurement,setting,value
C[C@@H](N)C(=O)O,"activity, negative = inhibition",[1]; [20],26.2%
same,"activity, negative = inhibition",[1]; [21],15.6%
same,Potency,[2],inactive
same,Potency,[3],inactive
same,Potency,[4],inactive
same,Potency,[5],inactive
same,Potency,[6],inactive
same,Potency,[7],inactive
same,Potency,[8],inactive
same,Potency,[9],inactive
same,outcome,[10],inactive
same,outcome,[11],inactive
same,outcome,[12],inactive
same,outcome,[13],inactive
same,Potency,[14],9.53 µM (active)
same,outcome,[15],inactive
same,Potency,[16],1.69 µM (active)
same,outcome,[17],inactive
same,Potency,[18],inactive
same,Potency,[19],inactive
CC(=O)N(CC(O)CO)c1c(I)c(C(=O)NCC(O)CO)c(I)c(C(=O)NCC(O)CO)c1I (configuration not stated),"activity, negative = inhibition",[1]; [20],7.48%
same,"activity, negative = inhibition",[1]; [21],5.34%
same,Potency,[2],inactive
same,Potency,[3],11.2 µM (active)
same,Potency,[4],inactive
same,Potency,[5],inactive
same,Potency,[7],inactive
same,Potency,[8],inactive
same,Potency,[9],inactive
same,outcome,[11],inactive
same,outcome,[12],inactive
same,outcome,[13],inactive
same,Potency,[14],inactive
same,outcome,[15],inactive
same,Potency,[16],inactive
same,outcome,[17],inactive
same,Potency,[18],inactive
same,Potency,[19],inactive
NS(=O)(=O)c1ccc(NC(=O)CCC(=O)O)cc1,"activity, negative = inhibition",[1]; [20],0.494%
same,"activity, negative = inhibition",[1]; [21],7.64%
same,Potency,[2],inactive
same,Potency,[3],inactive
same,Potency,[4],inactive
same,Potency,[5],inactive
same,Potency,[6],inactive
same,Potency,[7],inactive
same,Potency,[8],inactive
same,Potency,[9],inactive
same,outcome,[10],inactive
same,outcome,[11],inactive
same,outcome,[12],inactive
same,outcome,[13],inactive
same,Potency,[14],inactive
same,outcome,[15],inactive
same,Potency,[16],inactive
same,outcome,[17],inactive
same,Potency,[18],inactive
same,Potency,[19],inactive
O=S1(=O)OC(c2ccc(O)cc2)(c2ccc(O)cc2)c2ccccc21,"activity, negative = inhibition",[1]; [20],-0.266%
same,"activity, negative = inhibition",[1]; [21],7%
same,Potency,[2],inactive
same,Potency,[3],inactive
same,Potency,[4],inactive
same,Potency,[5],inactive
same,Potency,[6],inactive
same,Potency,[7],inactive
same,Potency,[8],inactive
same,Potency,[9],inactive
same,outcome,[10],inactive
same,outcome,[11],inactive
same,outcome,[12],inactive
same,outcome,[13],inactive
same,Potency,[14],inactive
same,outcome,[15],inactive
same,outcome,[17],inactive
same,Potency,[18],inactive
same,Potency,[19],inactive
CC1CCc2cc(F)cc3c(=O)c(C(=O)O)cn1c23 (configuration not stated),"activity, negative = inhibition",[1]; [20],-7.54%
same,"activity, negative = inhibition",[1]; [21],6.45%
same,Potency,[2],inactive
same,Potency,[3],inactive
same,Potency,[4],inactive
same,Potency,[5],inactive
same,Potency,[6],inactive
same,Potency,[7],inactive
same,Potency,[8],inactive
same,Potency,[9],inactive
same,outcome,[10],inactive
same,outcome,[11],inactive
same,outcome,[12],inactive
same,outcome,[13],inactive
same,Potency,[14],inactive
same,outcome,[15],inactive
same,Potency,[16],inactive
same,outcome,[17],inactive
same,Potency,[18],inactive
same,Potency,[19],inactive
CC[N+](CC)(CC(=O)Nc1c(C)cccc1C)Cc1ccccc1,"activity, negative = inhibition",[1]; [20],15.1%
same,"activity, negative = inhibition",[1]; [21],8.11%
same,Potency,[2],inactive
same,Potency,[3],inactive
same,Potency,[4],inactive
same,Potency,[5],inactive
same,Potency,[6],inactive
same,Potency,[7],inactive
same,Potency,[8],inactive
same,Potency,[9],inactive
same,outcome,[10],inactive
same,outcome,[11],inactive
same,outcome,[12],inactive
same,outcome,[13],inactive
same,Potency,[14],inactive
same,outcome,[15],inactive
same,Potency,[16],inactive
same,outcome,[17],inactive
same,Potency,[18],inactive
same,Potency,[19],inactive
CCN(CC)S(=O)(=O)c1ccc(C(=O)O)cc1,"activity, negative = inhibition",[1]; [20],7.39%
same,"activity, negative = inhibition",[1]; [21],20.6%
same,Potency,[2],inactive
same,Potency,[3],inactive
same,Potency,[4],inactive
same,Potency,[5],inactive
same,Potency,[6],inactive
same,Potency,[7],inactive
same,Potency,[8],inactive
same,Potency,[9],inactive
same,outcome,[10],inactive
same,outcome,[12],inactive
same,outcome,[13],inactive
same,Potency,[14],inactive
same,outcome,[15],inactive
same,Potency,[16],inactive
same,outcome,[17],inactive
same,Potency,[18],inactive
same,Potency,[19],inactive
NC(N)=NS(=O)(=O)c1ccc(N)cc1,"activity, negative = inhibition",[1]; [22],8.93%
same,"activity, negative = inhibition",[1]; [23],8.43%
same,Potency,[2],inactive
same,Potency,[3],inactive
same,Potency,[4],inactive
same,Potency,[5],inactive
same,Potency,[6],inactive
same,Potency,[8],inactive
same,Potency,[9],inactive
same,outcome,[10],inactive
same,outcome,[11],inactive
same,outcome,[12],inactive
same,outcome,[13],inactive
same,Potency,[14],inactive
same,outcome,[15],inactive
same,Potency,[16],inactive
same,outcome,[17],inactive
same,Potency,[18],inactive
same,Potency,[19],inactive
CC[N+](C)(CC)CCOC(=O)C1c2ccccc2Oc2ccccc21,"activity, negative = inhibition",[1]; [20],-12.5%
same,"activity, negative = inhibition",[1]; [21],-20.9%
same,Potency,[2],inactive
same,Potency,[3],inactive
same,Potency,[4],inactive
same,Potency,[5],inactive
same,Potency,[6],inactive
same,Potency,[7],inactive
same,Potency,[8],inactive
same,Potency,[9],inactive
same,outcome,[11],inactive
same,outcome,[12],inactive
same,outcome,[13],inactive
same,Potency,[14],inactive
same,outcome,[15],inactive
same,Potency,[16],inactive
same,outcome,[17],inactive
same,Potency,[18],inactive
FC(F)(F)C(Cl)Br (configuration not stated),"activity, negative = inhibition",[1]; [20],6.28%
same,"activity, negative = inhibition",[1]; [21],10.7%
same,Potency,[2],inactive
same,Potency,[3],inactive
same,Potency,[4],inactive
same,Potency,[5],inactive
same,Potency,[6],inactive
same,Potency,[7],inactive
same,Potency,[8],inactive
same,Potency,[9],inactive
same,outcome,[10],inactive
same,outcome,[11],inactive
same,outcome,[13],inactive
same,Potency,[14],inactive
same,outcome,[15],inactive
same,Potency,[16],inactive
same,outcome,[17],inactive
same,Potency,[18],inactive
same,Potency,[19],inactive
Cc1[nH]c(C)c(Cl)c(=O)c1Cl,Potency,[3],11.2 µM (active)
same,Potency,[4],inactive
same,Potency,[5],inactive
same,Potency,[6],inactive
same,Potency,[7],inactive
same,Potency,[8],inactive
same,Potency,[9],inactive
same,outcome,[11],inactive
same,outcome,[12],inactive
same,Potency,[14],inactive
same,Potency,[16],inactive
same,outcome,[17],inactive
same,Potency,[18],8.91 µM (active)
same,Potency,[19],inactive
CC(CN(C)C)C(C)(O)Cc1ccc(Cl)cc1 (configuration not stated),"activity, negative = inhibition",[1]; [20],6.13%
same,"activity, negative = inhibition",[1]; [21],10.7%
same,Potency,[2],inactive
same,Potency,[8],inactive
same,outcome,[10],inactive
same,outcome,[13],inactive
same,Potency,[14],13.5 µM (active)
same,outcome,[17],inactive
same,Potency,[18],2.51 µM (active)
Cc1cc(-n2nc3ccc(Cl)cc3n2)c(O)c(C(C)(C)C)c1,Potency,[2],inactive
same,Potency,[3],inactive
same,outcome,[11],inactive
same,outcome,[12],inactive
same,outcome,[13],inactive
same,Potency,[14],inactive
same,outcome,[15],inactive
same,Potency,[16],inactive
same,Potency,[18],inactive
Cc1c(NC(=O)c2cccnc2)c(=O)n(-c2ccccc2)n1C,"activity, negative = inhibition",[1]; [22],17.3%
same,"activity, negative = inhibition",[1]; [23],5.39%
same,Potency,[2],inactive
same,Potency,[4],inactive
same,Potency,[5],inactive
same,Potency,[6],inactive
same,Potency,[7],inactive
same,Potency,[8],inactive
same,Potency,[9],inactive
same,outcome,[10],inactive
same,outcome,[11],inactive
same,outcome,[12],inactive
same,outcome,[13],inactive
same,Potency,[14],inactive
same,outcome,[15],inactive
same,outcome,[17],inactive
same,Potency,[18],inactive
same,Potency,[19],inactive

# Reference: PubChem BioAssay (NCATS)
